Screens: PubChem, Broad Institute
Only a selection was taken, and hits are over-represented in it overall.
Tg IFNy HTS: T. gondii growth inhibition under IFN-gamma. Toxoplasma gondii growth in IFN-gamma-treated host cells; stronger effect = lower value. activity change, negative = inhibition, % (no concentration beside the values). hit rate 3.8% among 69,000. AID 1259416; in the data active = activity change below about -70%, passing the limit was not always enough;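 also: host cells are HeLa cells infected with Toxoplasma gondii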
A number is an active result; i = inactive; ! = a repeat was not active.

SMILES | Tg IFNy HTS
CCOC(=O)c1[nH]ncc1C1CC(=O)Nc2c1ccc(N1CCCC1)c2C (centres undefined) | i
CNC(=S)N1N=C(c2c(-c3ccccc3)c3cc(Cl)ccc3[nH]c2=O)CC1c1ccccc1 (centres undefined) | i
COc1ccc2[nH]nc(C(=O)N3C[C@H]4CC=C(C)C[C@H]4C3)c2c1 | i
COc1ccc(-c2nc3c(s2)CN(S(=O)(=O)c2ccc(C(C)(C)C)cc2)CC3)cc1 | i
COc1ccc(Cl)cc1NC(=O)Cn1ncc2c(N3CCN(c4ccccc4)CC3)ncnc21 | -82.0
CCOC(=O)CCc1nc2ccccc2[nH]1 | i
Cc1oc(-c2ccc(C(=O)NCc3cccc(F)c3)cc2)nc1CN1CCN(c2ccccc2)CC1 | i
COc1ccc(CN2[C@H](CO)[C@@H]3c4ccccc4N(C(=O)NC(C)C)C[C@@H]32)cc1 | i
COCc1nc(NCCN2CCNC2=O)c2cnn(C)c2n1 | i
CCOC(=O)COc1nc(-c2ccccc2)cc(C(F)(F)F)c1C#N | i
C=CCOC[C@H]1CCC2C(CCN2C(=O)NCc2cccc(F)c2)O1 (some centres undefined) | i
CC(NC(=O)c1cccc(CN2CCCC2=O)c1)c1ccc(N2CCOCC2)cc1 (centres undefined) | i
O=C(c1cc2cccnc2n(Cc2ccccc2)c1=O)N(Cc1ccccc1)c1ccccc1 | i
CC(=O)OCC(=O)[C@@]1(OC(C)=O)[C@@H](C)C[C@H]2[C@@H]3C[C@H](F)C4=CC(=O)C=C[C@]4(C)[C@@]3(F)[C@@H](O)C[C@@]21C | i
CC1CCN(S(=O)(=O)c2ccc3c(c2)CCC(=O)N3CC(=O)N(C)Cc2ccccc2)CC1 | i
COc1ccc2oc(=O)c(C(=O)Nc3c(C)n(C)n(-c4ccccc4)c3=O)cc2c1 | i
O=S(=O)(Cc1ccccc1)N1CC2CN(Cc3cccc(Cl)c3)CC2C1 (centres undefined) | i
Cc1nn(C(=O)c2ccccc2)c2c1C(=O)CC(C)(C)C2 | i
COc1ccc(-c2nc(Cn3nnc(-c4nc(-c5ccc(C)cc5)no4)c3C)c(C)o2)cc1 | i
CCOC(=O)[C@@]12CCCN(Cc3ccccn3)C[C@@H]1CN(C(C)C)C2 | i
CCOc1cccc(C2c3[nH]c4ccccc4c3CCN2C(=O)c2ccc(OC)cc2)c1 (centres undefined) | -92.5
CC1=NCCN1S(=O)(=O)c1c(C(C)C)cc(C(C)C)cc1C(C)C | i
Cc1nn(-c2ccc3ccccc3n2)c2c1C(=O)CC(C)(C)C2 | -94.9
COc1ccc(C(=O)N2CCCC3(C2)Nc2cccnc2NC3=NC2CCCC2)cc1F (centres undefined) | i
COc1cc(-c2nc(Nc3ccc(C)cc3)c3ccccc3n2)cc(OC)c1OC | -93.2
SMILES | Tg IFNy HTS
CCc1ccccc1NC(=O)c1nnn(Cc2nc(-c3ccccc3OC)oc2C)c1C | i
COc1ccc(C)cc1NC(=O)c1cncc(NS(=O)(=O)c2ccc(C)cc2C)c1 | i
CC(C)NC(=O)N1CCC2(CC1)CCn1c(-c3cnn(C)c3)cnc12 | i
CC(=O)[C@H]1[C@H](C#N)C[C@H]2[C@@H]3CC=C4C[C@@H](O)CC[C@]4(C)[C@H]3CC[C@@]21C | -84
CCN(CC)c1ncnc2c1cnn2CC(=O)NCc1cccc(C(F)(F)F)c1 | i
O=C1C2CCCCC2C(=O)N1c1ccc(OS(=O)(=O)c2ccccc2)cc1 (centres undefined) | i
C[C@@H]1COC(Nc2ccc3ncnc(Nc4ccc(OCc5nccs5)c(Cl)c4)c3c2)=N1 | -73
CNC(=O)CN1CCCC12CCN(Cc1cc(C)nn1C)CC2 | i
CCc1nc(-c2cc(C(=O)N3CCCC3)c3ccccn23)cs1 | i
Cc1cc(C)nc(N2CCCC(CCCO)C2)n1 (centres undefined) | i
CCn1c(=O)c(-c2nc(-c3cc(C)ccc3C)no2)c(O)c2ccccc21 | i
Cc1ccc(-c2coc(-c3ccc(NC(=O)c4ccco4)cc3)n2)c(C)c1 | i
O=C(C[C@@H]1CC[C@H]2[C@@H](COC[C@@H](O)CN2C(=O)Nc2ccccc2)O1)NCc1ccccc1F | i
Cc1nc(CCNC(=O)CC2COCCN2)nc2c1CCC2 (centres undefined) | i
CCO[C@H]1CN(C(=O)N2CCCC2)[C@H]2CCCO[C@@H]12 | -96
C[C@@H]1CN([C@H](C)CO)S(=O)(=O)c2ccc(C#CC3(O)CCCC3)cc2O[C@@H]1CN(C)C(=O)Nc1cccc(F)c1 | -99
c1ccc(-c2nnc3n2C2(CCCCC2)Cc2ccccc2-3)cc1 | i
Cc1nc(CCNC(=O)[C@H]2CCCN2S(=O)(=O)c2ccc(CC(C)C)cc2)cs1 | i
COc1cccc(C(=O)Nc2ccc(-c3nc(Cn4cc(C)cn4)c(C)o3)cc2)c1 | -92.7
COc1cccc(CNC(=O)c2cc3c(s2)CCN3C(=O)CN(C)C)c1 | i
FC(F)(F)c1ccc(-c2nnc(-c3ccc4nccnc4c3)o2)cc1 | i
COc1ccccc1NC(=O)N1C[C@H](O)COC[C@@H]2O[C@@H](CC(=O)N3CCC(Cc4ccccc4)CC3)CC[C@H]21 | -75.2
CCN1c2cc(C)ccc2-n2cccc2C12CCN(C(=O)Nc1cc(Cl)c(OC)cc1OC)CC2 | i
COc1ccc(-n2ncc(NC(=O)Nc3ccc(OC(F)(F)F)cc3)c2C)cc1 | i
CNC(=O)c1ccc(CNC(=O)c2cccc(-c3ccccc3OC)c2)o1 | i
SMILES | Tg IFNy HTS
CCO[C@H]1CC2CC1CN2c1ncccn1 (some centres undefined) | i
COc1cccc(CNC(=O)N2CCc3nc(-c4ccccc4)sc3C2)c1 | i
O=C([C@H]1CCCO1)N1CCN(c2nc(-c3ccccc3)nc3c2CCC3)CC1 | i
Cc1cccc(C(=O)Nc2cccc(NC(=O)C3CCCCN3C)c2)c1 (centres undefined) | i
O=c1[nH]c2cc3c(cc2cc1CN(CCO)Cc1nnnn1Cc1ccccc1)OCCO3 | -82
Cn1ncc2c1C(COCC1CC1)N(C(=O)c1ccccc1)CC2 (centres undefined) | i
Nc1nccc2c1ncn2[C@@H]1C=C(CO)[C@@H](O)[C@H]1O | -77.9
Cc1[nH]cnc1CN(C)Cc1nc2ccccc2n1C | i
N[C@@H]1CCCCN(c2c(F)cc3c(=O)c(C(=O)O)cn(C4CC4)c3c2Cl)C1 | i
CC(c1ccc(-c2ccc3c(c2)OCO3)cc1)N1CCOCC1 (centres undefined) | i
Cc1cc(C)n2ncc(CN3CCC(c4[nH]ncc4-c4ccccc4)CC3)c2n1 | i
Clc1ccccc1C(c1ccccc1)(c1ccccc1)n1ccnc1 | -83!
Cc1ccc(C(=O)N2CCN(c3nc(C)nc4sc5c(c34)CCCC5)CC2)cc1 | -96
CNC(=O)CC1CC2(CCN(S(=O)(=O)c3ccccc3)CC2)Oc2ccccc21 (centres undefined) | i
O=S(=O)(Cc1ccccc1)N1CC2CN(Cc3ccccc3)CC2C1 (centres undefined) | i
COc1ccc(C(=O)N2CCC(C(=O)NCCc3csc(-c4ccccc4)n3)CC2)cc1 | i
CC(C)(C)c1nc(CN2C[C@@H]3[C@H](C2)[C@H]2CC[C@@H]3O2)no1 | i
O=C(N/N=C\c1cc([N+](=O)[O-])ccc1N1CCOCC1)c1ccccn1 | i
COc1ccccc1-c1ccc(CC2(C(=O)N(C)C)CCN(C(=O)C3CC=CCC3)C2)cc1 (centres undefined) | i
Cc1ccc(CC(=O)N2CCn3nnc(COc4cccnc4)c3C2)cc1 | i
O=C(/C=C\n1cnc(-c2cc(C(F)(F)F)cc(C(F)(F)F)c2)n1)NNc1cnccn1 | i
C=CCn1cc(CN[C@H](CO)c2ccccc2)c(C)n1 | i
CCNS(=O)(=O)c1ccc(-c2oc3cc(S(=O)(=O)NCC)ccc3c2Cl)cc1 | -78
Cc1cc(C)cc(NC(=O)N2CCC3(CC2)Nc2cc(F)ccc2-n2cccc23)c1 | i
Cc1cccc(CN(Cc2ccccc2)C(=O)CCc2ccncc2)n1 | i
SMILES | Tg IFNy HTS
COc1ccc2[nH]cc(CCNc3ccc(S(=O)(=O)C(C)C)nn3)c2c1 | -113
COc1ccc(C(C#N)N2CCCCCC2)cc1OC (centres undefined) | i
O=C1CN(C(=O)C2CC3(CCNCC3)CN2)CCN1CCc1ccccc1 (centres undefined) | i
COc1ccc2c3c(n(C)c2c1)[C@H](CO)N(Cc1ccccc1)CC31CN(S(=O)(=O)c2ccc(C)cc2)C1 | i
Cn1nnnc1SCC(=O)c1ccc2c(c1)OCCO2 | i
Cc1onc(-c2c(Cl)cccc2Cl)c1C(=O)N(C(C)C)C(C)C | i
